# Screen size: about 220,000 compounds; about 2,000 (0.91%) were called active. Another 2% or so got no clear call; they are omitted. The list is a sample of the results. Entries with a potency or affinity are not part of this list. Values without a mark were called inactive. Cut-off read from the data, not from the text of the source: inconclusive = inhibition above about 80% without an active follow-up result; inactive = below that; test concentration not stated here.
# Test: M. tuberculosis H37Rv growth inhibitors, H37Rv strain (AID 1626);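 note: bacteria incubated seven days before Alamar blue readout; 0% = bacteria only wells and 100% = bacteria with antibiotic wells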
# Conditions: hits give high values, concentration not given here
row,SMILES,inhibition [%]
1,C#CCn1c(=NC(=O)c2ccc(Br)s2)sc2cccc(OC)c21,49.8
2,CCn1c(=O)cc(SCC(=O)N2CCN(c3ccccc3OC)CC2)c2ccccc21,-4.03
3,COP(=O)(NC(=O)C(Cl)(Cl)Cl)OC,-4.54
4,Cc1ccc(SCC(=O)Nc2ccc(N3CCN(c4ccccc4)CC3)c(F)c2)cc1,3.11
5,CS(=O)(=O)NCCNc1ccc(C(F)(F)F)cc1[N+](=O)[O-],-3.33
6,COc1ccc(C2CC(=O)C(C=NCCO)=C(O)C2)cc1OC (stereo not given),-9.01
7,CN(CCc1cnn(C)c1)Cc1cn[nH]c1-c1ccc(-c2ccccc2)cc1,3.7
8,Cc1c(NC(=O)/C(=C\c2ccccc2)NC(=O)c2ccccc2)c(=O)n(-c2ccccc2)n1C,-13.7
9,COc1ccc(OCC(=O)N/N=C2\CCCc3ccccc32)cc1,1.63
10,O=C(NNS(=O)(=O)c1ccccc1Cl)c1nn(-c2ccc(F)cc2)ccc1=O,2.66
11,O=C(O)COc1ccc2c(-c3ccccc3)cc(=O)oc2c1,-6.46
12,O=C(O)C(Oc1ccc2c(-c3ccccc3)cc(=O)oc2c1)c1ccccc1 (stereo not given),-7.84
13,CCOc1ccc(-c2nnc(-c3ccncc3)o2)cc1,7.35
14,CCOc1ccc(-c2nnc(-c3ccc(OC)cc3)o2)cc1,3.3
15,CCOC(=O)C(Oc1ccc2c(-c3ccccc3)cc(=O)oc2c1)c1ccccc1 (stereo not given),15.1
16,CC(Oc1ccc2c(-c3ccccc3)cc(=O)oc2c1)C(=O)O (stereo not given),-19.3
17,N#Cc1ccc(NC(=O)c2cc(-c3cccs3)on2)cc1,-3.45
18,Cc1cc(C(=O)CSc2nnc(-c3ccc(Cl)cc3)n2C)c(C)n1CC1CCCO1 (stereo not given),-5.79
19,CCn1c(=O)c(=O)[nH]c2cc(C(=O)NC3CCCC3)ccc21,-14.3
20,COC(=O)c1cc(C)nc(Sc2ccccc2NC(C)=O)n1,-6.62
21,COc1ccc(-c2cnc(N)nc2-c2ccc(OC)cc2O)cc1,-8.12
22,Nc1ncc2c(n1)-c1ccccc1CC2,4.21
23,Cc1csc(NC(=O)CSc2ccc(-c3ccccc3)nn2)n1,-4.14
24,CCOC(=O)c1ccccc1NC(=O)CSc1ccc(-c2cccnc2)nn1,1.73

row,SMILES,inhibition [%]
1,Cc1ccc(CNC(=O)CSc2ccc(-c3ccccn3)nn2)cc1,9.75
2,CCOC(=O)c1ccc(NC(=O)CSc2ccc(-c3ccncc3)nn2)cc1,78
3,Cc1nnc(NC(=O)CSc2ccc(-c3ccccn3)nn2)s1,-8.09
4,CC(=O)Nc1cccc(NC(=O)CSc2ccc(-c3ccccn3)nn2)c1,5.52
5,Cc1ccc(-c2ccc(SCC(=O)Nc3cc(C)on3)nn2)cc1,1.42
6,Cc1nonc1NC(=O)CSc1ccc(-c2ccccc2)nn1,29.3
7,CC(C)CNC(=O)c1cccc(NC(=O)C(C)Oc2ccccc2)c1 (stereo not given),9.89
8,COc1cc(CNC2CCCCCC2)cc(OC)c1,9.94
9,Cc1nc(-c2ccc(Cl)cc2)sc1C(=O)NNC(=O)C(C)C,-5
10,CCC1CCCCN1C(=O)COc1c(Br)cc(Br)c2cccnc12 (stereo not given),-13.3
11,CCn1nc(C(=O)Nc2ccc(S(=O)(=O)Nc3ncccn3)cc2)c2ccccc2c1=O,1.39
12,CCN(CC)S(=O)(=O)c1cc(NC(=O)COC(=O)CCc2nc3ccccc3s2)ccc1C,0.37
13,CCOc1ccc(NC(=O)Cn2c(=O)n(CC3CCCO3)c(=O)c3ccccc32)cc1 (stereo not given),0.09
14,COc1cccc2cc(C(N)=O)/c(=N/NC(=O)COc3ccc(Cl)cc3)oc12,1.32
15,CC(C)c1ccc(NC(=O)COc2nnc(-c3cccs3)c(-c3cccs3)n2)cc1,3.94
16,O=C(CSc1ccccn1)c1ccc(F)cc1,-5.01
17,O=C(CSc1ccc(-c2ccccn2)nn1)c1ccc([N+](=O)[O-])cc1,9.1
18,CCC(Sc1nc2ccccc2c(=O)[nH]1)C(=O)Nc1ccc(C(C)=O)cc1 (stereo not given),10.9
19,CCOC(=O)C(NCc1ccccc1OC)(NC(C)=O)C(F)(F)F (stereo not given),-3.95
20,CCOC(=O)C(C)Sc1nnc(NC(=O)c2cccc([N+](=O)[O-])c2C)s1 (stereo not given),27
21,COCCSc1nnc(NC(=O)c2ccc(OC)c([N+](=O)[O-])c2)s1,-5.62
22,O=C(NCc1cccs1)c1cccc(S(=O)(=O)N2CCCCC2)c1,-1.3
23,O=[N+]([O-])c1cccc(N=NN(CCO)c2cccc([N+](=O)[O-])c2)c1,7.57
24,Cc1ccc(NC(=O)c2cncc(Br)c2)c([N+](=O)[O-])c1,5.6

row,SMILES,inhibition [%]
1,OCCNc1nc(-c2ccccc2)nc2c1oc1ccccc12,1.56
2,CNC(=O)c1nnsc1S(=O)c1ccc(Cl)cc1 (stereo not given),78.9
3,O=C(Nc1ccccc1)c1nnsc1S(=O)c1ccc(Cl)cc1 (stereo not given),47.2
4,CN(C)C(=O)c1nnsc1Sc1ccc(Cl)cc1,-1.74
5,O=C(c1ccc(S(=O)(=O)c2ccc(Cl)cc2)cc1)N1CCOCC1,-6.61
6,O=C(Nc1ccccc1)c1nnsc1S(=O)(=O)c1ccc(Cl)cc1,2.07
7,N/C(=N\S(=O)(=O)c1ccc(Cl)cc1)N1CCOCC1,-5.14
8,CCCNC(=O)NS(=O)(=O)c1ccc(Cl)cc1,-12.9
9,CCCNC(=O)c1nnsc1Sc1ccc(Cl)cc1,18.6
10,CNC(=O)CCC(=O)Nc1ccc(C)cc1,-1.09
11,COc1ccc(C2C(C(=O)O)CCC(=O)N2c2ccc(C)cc2)cc1OC (stereo not given),-2.58
12,C=C(C)Cn1c(SCCCO)nc2c1c(=O)[nH]c(=O)n2C,-7.43
13,O=C(NC1CC1)C1=COCCO1,-8.37
14,O=C(Nc1ccccc1N1CCOCC1)c1cc(F)cc(F)c1,-4.82
15,N#Cc1cc(C(=O)c2cc(Cl)ccc2O)cn(-c2ccccc2)c1=O,-3.03
16,Cc1ccc(C(=O)NNC(=O)Cn2nnc3ccccc32)cc1,-15.4
17,CN1CCN(C(=O)c2cnn(-c3ccccc3)c2NC(=O)c2ccccc2)CC1,-6.4
18,O=C(N/N=C/c1cccc([N+](=O)[O-])c1)c1cccs1,4.78
19,COc1ccc(C(C)=O)cc1COC(=O)c1ccc(S(=O)(=O)N(C)C)cc1,-3.54
20,O=C(Nc1ccn(Cc2c(F)c(F)cc(F)c2F)n1)c1cccc(Cn2cc([N+](=O)[O-])cn2)c1,2.31
21,CC1=C(C(=O)N2CCOCC2)C(c2c(F)cccc2F)NC(=O)N1 (stereo not given),-2.62
22,CCOC(=O)C1CCCN(S(=O)(=O)c2ccc(S(N)(=O)=O)cc2)C1 (stereo not given),-2.7
23,O=C(c1cc(Cl)ccc1Cl)N1CCOCC1,-11
24,Cc1nnsc1-c1c(C(=O)N2CCOCC2)c(C)nn1-c1ccc(Cl)cc1,3.63

row,SMILES,inhibition [%]
1,Cc1c(C(=O)Nc2cccc(S(=O)(=O)N3CCCC3)c2)oc2ccccc12,0.77
2,CCC(CC)C(=O)Nc1cccc(C(=O)Nc2ccc3c(c2)OCO3)c1,0.36
3,CC1CC(C)CN(C(=O)c2ccc3c(c2)N(Cc2ccccc2)CCS3)C1 (stereo not given),8.05
4,CC1Cc2ccccc2N1C(=O)Cn1c(=O)cc(O)c2ccccc21 (stereo not given),-9.25
5,CCCCn1c(SCC(=O)Nc2nccs2)nc2ccccc2c1=O,-6.31
6,CN(C)CCCn1c(SCC(=O)N2c3ccccc3Sc3ccccc32)nc2ccccc2c1=O,0.3
7,COCCCn1c(SCC(=O)Nc2ccc(C)cc2)nc2ccccc2c1=O,-3.97
8,O=C(CSc1nc2ccccc2[nH]1)Nc1nc(-c2cccc(Br)c2)cs1,9.78
9,CC(=O)c1nnn(-c2ccc([N+](=O)[O-])cc2)c1C,-0.32
10,c1ccc2c(-c3cn4ccccc4n3)c[nH]c2c1,-5.8
11,O=C1CC(=C(c2ccccc2)c2ccccc2)C(=O)N1CCN1CCN(c2cccc(Cl)c2)CC1,5.45
12,Cc1ccccc1N1CCN(CCCN2C(=O)CC(=C(c3ccccc3)c3ccccc3)C2=O)CC1,0.08
13,O=C1CC(=C2c3ccccc3-c3ccccc32)C(=O)N1CCCCN1CCN(c2ccccc2)CC1,8.38
14,O=C1CC(=C(c2ccccc2)c2ccccc2)C(=O)N1CCCN1CCN(c2cccc(Cl)c2)CC1,12.8
15,COc1cccc(C2C(C(=O)c3cccs3)=C(O)C(=O)N2CCN(C)C)c1OC (stereo not given),-9.59
16,Cc1ccc(NP(=O)(Nc2ccc(C)cc2)Oc2ccccc2)cc1,5.95
17,O=C(NCc1ccccc1Cl)C1CCCN(c2nc3ccsc3c(=O)s2)C1 (stereo not given),1.18
18,NC(=O)c1nsc(C(=O)N(CC(=O)NCc2ccc3c(c2)OCO3)C2CCCC2)c1N,0.67
19,C=CCNC(=O)/C(C#N)=C/c1c(C)nn(-c2ccc(Cl)cc2)c1Cl,4.6
20,O=C(CC(Nc1ccccc1Cl)C(=O)OCC(=O)c1cccs1)c1ccccc1 (stereo not given),-5.28
21,COc1ccccc1NC(CC(=O)c1ccccc1)C(=O)OCC(=O)c1ccc(F)cc1 (stereo not given),78.2
22,O=C(CC(Nc1cccc(Cl)c1Cl)C(=O)OCC(=O)c1cccs1)c1ccccc1 (stereo not given),-5.78
23,CC(=O)NC(Cc1ccccc1)C(=O)OCC(=O)c1ccc(Br)cc1 (stereo not given),-1.27

# From PubChem BioAssay AID1626 (SRMLSC, 2009)
